Our source for the outcome values is PubChem BioAssay AID1347070 (National Center for Advancing Translational Sciences (NCATS), 2019).

Out of some 94,000 compounds screened, about 20 (0.02%) were called active. Another 1% or so got no clear call; they are omitted. The call rests on the fitted dose curve; in most records, active means well fitted activation curve with a large enough effect; inconclusive means small, poorly fitted or top-dose-only effect; inactive means flat fitted curve, though single readings scatter. A selection follows.

This test is described as follows: qHTS of alpha-syn Inhibitors: NCGC Sytravon Library Screen. Conditions: S. cerevisiae alpha-synuclein toxicity rescue, BacTiter-Glo growth, 24 h; series mostly up to 46.1 µM. An excerpt:
The goal of this project is to identify new chemical probes capable of reversing the toxicity associated with the Parkinson disease-related protein, alpha-synuclein. Compounds will be selected on their ability to restore growth in yeast cells expressing toxic levels of alpha-synuclein. These compounds will provide a complementary approach to deciphering the tangled mechanisms of toxicity and protection that we have uncovered through genome-wide genetic screens and are beginning to uncover in a large-scale proteomics analysis with mass spectroscopy. To this end, a miniaturized assay was developed to be screened against the Molecular Libraries Small Molecule Repository (MLSMR) to discover alpha-synuclein inhibitors. […] The phenotype of interest will be that of an Activator and this screen is run against the NCGC Sytravon Library collection. NIH Chemical Genomics Center [NCGC] NIH Molecular Libraries Probe Centers Network [MLPCN] MLPCN Grant: NS060957 Assay Submitter (PI): Susan Lindquist, Whitehead Institute/MIT
Dispense 2.5 microL yeast galactose medium per 1536-well plate, pin compound, dispense 2.5 microL alpha-synuclein expressing yeast in galactose medium at OD600=0.02 (pregrown in raffinose medium to mid-log phase) per well, incubate for 24 hr at 30 deg C, and cell growth will be measured using 5 microL of Bactiter/Glo reagent to entire plate and read using Luminescence Protocol in ViewLux.
Regarding `CC(=O)Nc1ccc(C=CC(=O)c2ccc([N+](=O)[O-])cc2)cc1`, the outcome was inactive.
On to `CC1CCCC(NC(=O)COC(=O)c2ccccc2C(=O)N(C)C2CCCCC2)C1C` (centres undefined), for which the call was inactive.
Under `Cc1cc(=O)oc2c3c(cc(OCC(=O)NCCC(=O)N[C@@H](C)C(=O)O)c12)OC(C)(C)CC3` stands “inactive”; under `COc1ccc(CN2C[C@H]3CON(C)[C@H]3C[C@H]2c2ccc(-c3cccc(F)c3)cc2)cc1`, “inactive”.
In the case of `O=C(COC(=O)CCc1ccc(S(=O)(=O)N2CCOCC2)cc1)Nc1cccc(Cl)c1` it was “inactive”; in that of `CC(=O)NC1C(Oc2ccc(C=O)cc2)OC(COC(C)=O)C(OC(C)=O)C1OC(C)=O` (centres undefined), “inactive”; in that of `CCc1ccccc1OCC(=O)Nc1nnc(C2CC2)s1`, “inactive”.
In the case of `C=C(C)CNC(=O)c1ccc(OC2CCN(C(=O)COC)CC2)cc1`, the call was inactive.
In the case of `COc1ccc(CCNC(=O)C(=O)NCC2CCCN2S(=O)(=O)c2cccs2)cc1OC` (centres undefined) it was “inactive”.
Under `CC1(C)OC(=O)C2=C(CC(c3ccccc3)OC2CCc2ccccc2)O1` (centres undefined) stands “inactive”; under `CCOC(=O)C=Cc1ccc(C(=O)OCC)[nH]1`, “inactive”.
For the compound `CCOn1c(=O)c(=O)n(O)c2ccccc21`, the result was inactive.
As to `COc1ccc(NS(=O)(=O)c2ccc(F)cc2F)cn1`, the outcome was inactive.
Under `CC(C)CN(C(=O)COC(=O)c1ccc(Cl)c(N)c1)c1c(N)n(Cc2ccccc2)c(=O)[nH]c1=O` stands “inactive”; under `CC(=O)c1sc(N)nc1C`, “inactive”.
Under `O=C1COc2ccc(S(=O)(=O)NCCc3ccc(Cl)cc3)cc2N1` stands “inactive”.
Under `CCCCn1c(N)c(N(CC(C)C)C(=O)C2CSC3(C)CCC(=O)N23)c(=O)[nH]c1=O` (centres undefined) stands “inactive”; under `O=C(CN1C(=O)NC2(CCc3ccccc32)C1=O)NC1CCCCC1` (centres undefined), “inactive”.
On to `Cc1cc(C)c(NC(=O)CN2C(=O)NC(Cc3ccccc3)C2=O)c(C)c1` (centres undefined), for which the compound was classed as inactive.
As to `O=C(O)c1ccccc1Cc1ccc(F)c2ccccc12`, the compound was classed as inactive.
Under `CC(C)CCN1CCN(Cc2ccc(C(F)(F)F)cc2)CC1CCO` (centres undefined) stands “inactive”; under `Cc1ccc(C)c(OCCC(=O)OCC(=O)c2ccc3c(c2)NC(=O)CO3)c1`, “inactive”.
In the case of `CC(=O)Nc1ccc(NC(=O)CSc2ncnc3c2cnn3Cc2ccccc2)cc1` it was “inactive”; in that of `CCCc1cc(=O)[nH]c(SCc2cc(=O)oc3c(C)c(C)ccc23)n1`, “inactive”; in that of `Cc1c(NC(=O)C(C)OC(=O)c2c3c(nc4ccccc24)CCC(C)C3)c(=O)n(-c2ccccc2)n1C` (centres undefined), “inactive”.
On to `Cc1cc(C(=O)CCC(=O)NNC(=O)c2ccccc2O)c(C)s1`, for which the compound was called inactive.
Under `Cc1ccc(OCCC(=O)OCC(=O)N2c3ccccc3NC(=O)C2(C)C)cc1` stands “inactive”; under `O=C(CN1CCOCC1)Nc1cccc([N+](=O)[O-])c1`, “inactive”; under `c1ccc(-c2nnc(N3CCOCC3)c3ccccc23)cc1`, “inactive”.
Under `CCOCc1nnc(NC(=O)CCS(=O)(=O)Cc2ccccc2)s1` stands “inactive”.
Under `CCCC(C(=O)NC1CCCC1)N(C(=O)Cn1nnc(-c2ccc(C)o2)n1)c1cccc(O)c1` (centres undefined) stands “inactive”; under `CCN(C(=O)CSc1nnnn1-c1ccccc1OC)C1CCS(=O)(=O)C1` (centres undefined), “inactive”; under `O=c1[nH]c2ccc(S(=O)(=O)N3CCCC3)cc2[nH]1`, “inactive”.
Regarding `Cc1nnc(SCCCCSc2nnc(C)c(=O)[nH]2)[nH]c1=O`, the result was inactive.
In the case of `COc1ccc(N2CCN(C(=S)Nc3ccc(S(N)(=O)=O)cc3)CC2)cc1` it was “inactive”.
Turning to `COc1ccc(/C=N/S(=O)(=O)c2ccccc2)cc1OC`, the call was inactive.
Regarding `Cc1ccc([C@H]2N[C@]3(CCCN(CC4CCCCC4)C3=O)[C@H]3C(=O)N(Cc4ccccc4)C(=O)[C@@H]23)cc1`, the compound was classed as inactive.
With `CCCCn1c(N)c(N(CCOC)C(=O)c2sc3ccccc3c2Cl)c(=O)[nH]c1=O`, the result was inactive.
Under `CC(=O)NCc1ccc(S(=O)(=O)NC2CCN(Cc3ccccc3)CC2)cc1` stands “inactive”; under `CCN(CC(=O)Nc1c(F)cccc1F)C(=O)c1ccc(Sc2nncn2C)c([N+](=O)[O-])c1`, “inactive”.
As for `O=c1[nH]nc(SCCS(=O)(=O)c2ccc(F)cc2)n1-c1ccccc1C(F)(F)F`, the result was inactive.
Under `Cc1sc2nc(CSCC(=O)NC3CCCCC3)[nH]c(=O)c2c1C` stands “inactive”; under `CC1(C)C[C@H]2C3=CCC4[C@@]5(C)CC[C@H](O)[C@](C)(CO)C5CC[C@@]4(C)[C@]3(C)C[C@@H](O)[C@@]2(CO)[C@@H](O)[C@@H]1O` (some centres undefined), “inactive”; under `Cc1c(C(=O)NC(C)C2CC3CCC2C3)cccc1[N+](=O)[O-]` (centres undefined), “inactive”.
Regarding `O=C(CCNC(=O)c1ccc([N+](=O)[O-])cc1)NC1CCCCC1`, the result was inactive.
Under `Cn1c(CSCC(=O)Nc2ccccc2)nnc1SCc1ccccc1` stands “inactive”; under `Cc1cccc(N(CC(=O)N2CCCC2)S(C)(=O)=O)c1C`, “inactive”.
In the case of `CN(C)C(CNC(=O)c1cc(Br)c(Br)s1)c1ccco1` (centres undefined) it was “inactive”.
In the case of `Cc1ccc(CN2CCC(N3CCC(C(=O)NCC4CCCO4)CC3)CC2)o1` (centres undefined) it was “inactive”; in that of `O=C(NCCS(=O)(=O)NCc1ccc(Cl)cc1)c1ccccc1`, “inactive”; in that of `CC1=C(C(=O)N2CCOCC2)CC(CC(=O)NCc2ccco2)C(=O)N1Cc1ccc(F)cc1` (centres undefined), “inactive”.
For `Cc1ccc(C)n1NC(=O)c1ccc([N+](=O)[O-])cc1`, the compound was classed as inactive.
In the case of `COc1ccc(-c2cc(=O)oc3cc(OC(C)C(=O)NCC4CCC(C(=O)O)CC4)ccc23)cc1` (centres undefined) it was “inactive”.
Under `CCOc1ccc(C(=O)CCC(=O)NC2=NCCS2)cc1` stands “inactive”.
As to `O=C1N/C(=C/c2cccs2)C(=O)N1Cc1ccc(F)cc1`, the outcome was inactive.
In the case of `C/C(COc1ccccc1)=N\NC(=O)c1nnn(-c2nonc2N)c1-c1ccc(C)cc1` it was “inactive”; in that of `CCCCn1c(N)c(N(CC(C)C)C(=O)c2cccc(S(=O)(=O)N3CCN(C(C)=O)CC3)c2)c(=O)[nH]c1=O`, “inactive”.
In the case of `O=C(c1ccc(C(F)(F)F)cc1)C1CCCN(C(=O)c2csnn2)C1` (centres undefined) it was “inactive”; in that of `COc1ccc(/C=C/CN2CCN(Cc3ccc(C)cc3)C(CCO)C2)cc1` (centres undefined), “inactive”.
Under `CCOc1ccc(S(=O)(=O)N2CCCC(C(=O)N3CCC(C(N)=O)CC3)C2)cc1Cl` (centres undefined) stands “inactive”.
Regarding `NS(=O)(=O)c1ccc(NC(=S)NNC(=O)c2cccs2)cc1`, the call was inactive.
In the case of `O=C(COc1ccccc1O)NC1CCCC1` it was “inactive”.
Under `CC1=C(C(=O)N2CCOCC2)CC(CC(=O)NCCN2CCOCC2)C(=O)N1CCC1=CCCCC1` (centres undefined) stands “inactive”; under `COc1ccccc1C(=O)NC(=O)COC(=O)c1ccco1`, “inactive”.
In the case of `O=C(Nc1ccccc1)C1CC(=O)n2c(nc3ccccc32)N1` (centres undefined) it was “inactive”; in that of `Cc1ccc(C=O)c([B-](F)(F)F)c1`, “inactive”.
Take `O=C(CNc1ccccc1N1CCCC1=O)Nc1cc(Cl)ccc1-n1cncn1`: the result was inactive.
Under `O=C(/C=C/Nc1ccc(S(=O)(=O)Nc2cnc3ccccc3n2)cc1)c1cccnc1` stands “inactive”; under `CCOC(=O)c1cc(-c2sc(NC(=O)c3ccccc3)nc2C)n(CCO)n1`, “inactive”; under `COc1ccc2oc(C(=O)N(CC(C)C)C3CCS(=O)(=O)C3)c(C)c2c1` (centres undefined), “inactive”.
As for `CN(CCN1CCOCC1)Cc1nc(-c2ccc3c(c2)OCO3)no1`, the call was inactive.
In the case of `COCOCCn1cc(CN2CCS(=O)(=O)N(Cc3ccc(-c4ccccc4)cc3)C(CC(C)C)C2=O)nn1` (centres undefined) it was “inactive”; in that of `CCc1nnc(NC(=O)c2ccco2)s1`, “inactive”; in that of `Cn1ccc(=NC=C(C#N)C#N)c2ccccc21`, “inactive”.
Consider `COc1cc(NS(=O)(=O)c2ccc(NC(=S)NC(=O)c3ccccc3)cc2)nc(OC)n1`, for which the outcome was inactive.
As to `O=C(OCc1nnc(-c2ccccc2)o1)c1cc(=O)[nH]c2ccccc12`, the compound was classed as inactive.
In the case of `O=C1[C@H]2[C@@H](c3ccc(C(F)(F)F)cc3)N[C@]3(CCCN(Cc4ccc(Cl)cc4)C3=O)[C@H]2C(=O)N1Cc1ccccc1` it was “inactive”; in that of `Cn1cnnc1SCC(=O)NNC(=O)COc1ccc(Br)cc1`, “inactive”.
On to `Cc1ccc(N(C(=O)Cc2cccs2)C(C(=O)NCC2CCCO2)c2ccncc2)cc1` (centres undefined), for which the outcome was inactive.
In the case of `COc1ccccc1NC(=O)CCSc1nnc(-c2ccc(O)cc2)o1` it was “inactive”; in that of `O=C(OCc1cn([C@H]2C[C@H](c3ccccc3)N(C(=O)c3cccs3)C[C@@H]2O)nn1)c1ccccc1`, “inactive”; in that of `COc1ccc(NC(=O)CN(C)C(=O)c2cc(C)oc2C)cc1`, “inactive”.
Turning to `Cc1noc(C)c1COc1ccccc1C(=O)N(C)CC(=O)Nc1cccc(F)c1`, the compound was classed as inactive.
For `COc1ccc(N(C(=O)c2snc(C(N)=O)c2N)C(C(=O)NC2CCCC2)c2ccc(C)o2)c(OC)c1` (centres undefined), the result was inactive.
Under `NS(=O)(=O)c1ccc(NC(=S)NC(=O)c2cccnc2)cc1` stands “inactive”.
In the case of `C=C(C)COc1ccc(-c2nc(N)ncc2-c2ccccc2OC)c(O)c1` it was “inactive”; in that of `Cc1cccc(OCC(=O)NCCCNC(=O)c2ccccn2)c1`, “inactive”.
As for `O=C(NC1CCCC1)C1CC(=O)N(c2ccc(F)cc2)C1` (centres undefined), the call was inactive.
Under `CO/N=C/c1cn(-c2ccc(Cl)cc2)nn1` stands “inactive”; under `CC(OC(=O)c1ccc(NC(=O)CC#N)cc1)C(=O)Nc1ccc(S(=O)(=O)N2CCCC2)cc1` (centres undefined), “inactive”; under `Cc1cccc(C)c1NC(=O)CS(=O)CC(=O)N1CCN(c2ccccc2)CC1` (centres undefined), “inactive”.
Turning to `CCOc1ccc(NS(=O)(=O)c2ccc(C(=O)NCC(c3ccccc3OC)N3CCCC3)cc2)cc1` (centres undefined), the compound was classed as inactive.
In the case of `O=[N+]([O-])c1ccc(C(S(=O)(=O)Cc2ccccc2)S(=O)(=O)Cc2ccccc2)cc1` it was “inactive”; in that of `O=C(NCc1ccc(Cl)cc1)C(=O)NCC1CCCN1S(=O)(=O)c1cccs1` (centres undefined), “inactive”.
Under `O=C(CNC(=O)N1CC(=O)Nc2ccccc21)Nc1ccc(Br)cc1F` stands “inactive”; under `O=C(c1ccc(N2CCCC2=O)cc1)N1CCN(c2ccc(C(F)(F)F)cc2[N+](=O)[O-])CC1`, “inactive”.
Take `Cc1ccc(CN2CC(C(=O)N3CCN(S(=O)(=O)c4ccccc4)CC3)CC2=O)cc1` (centres undefined): the compound was called inactive.
Under `CCN(C(=O)C1CCCN(c2nc(-c3ccc(OC)cc3)no2)C1)c1ccc(OC)cc1` (centres undefined) stands “inactive”.
Turning to `CN(C)c1ccc(C2Nc3ccccc3C(=O)N2NS(=O)(=O)c2ccccc2)cc1` (centres undefined), the result was inactive.
